This note sets out measurements from PubChem BioAssay (NCATS).

Structures are written as SMILES. Where “and” joins values, the source holds several entries; their conditions need not be identical. Equal values may be shown once. Results filed as inconclusive are left out. Calls of active or inactive are those of the source. Unless noted, calls follow the shape of the full dose curve.

Test [1] has as its target Estrogen receptor (Homo sapiens) (UniProt P03372). Put plainly: qHTS assay for small molecule agonists of estrogen receptor alpha signaling (AID 588514). Also: nearly all actives have a fitted effect of over 70% in size. Also: potency is read from the fitted curve at half-maximal effect.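 As to activation: 0% = vehicle only and 100% = reference agonist.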 The method in brief: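 Read-out: CCF4 fluorescence from a beta-lactamase reporter in ER-alpha-UAS-bla HEK 293 cells after 18 hrs of compound exposure at 37 C. Normalized to 20 nM 17-beta-estradiol (100%) and DMSO (0%).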
(In qHTS, concentration-response curves come from the screen itself.)

Test [2] addresses Peroxisome proliferator-activated receptor delta (Homo sapiens) (UniProt Q03181). Put plainly: qHTS assay for small molecule agonists of peroxisome proliferator-activated receptor delta signaling (AID 588534).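 Also: 0% = DMSO basal wells and 100% = positive control agonist at 10 µM.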 In a few lines: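 Titration series tested in agonist mode on beta-lactamase reporter cells; 18 hrs at 37 C after a 5 hr pre-incubation. Readout: CCF4 fluorescence, 2 hrs RT. Hill equation gives EC50 and maximal response.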

The nature of test [3]: qHTS assay for small molecule antagonists of peroxisome proliferator-activated receptor delta signaling (AID 588535; active = well fitted inhibition curve with a large enough effect in the signal ratio, with a control signal flat, not every such curve was filed as active; the % refers to the signal ratio;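 as to max response: cells co-treated with a PPAR-delta agonist as stimulator during compound exposure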). The conditions noted are these: HEK293T PPARd-UAS-bla, beta-lactamase FRET ratio, 18 h; 460 nm channel. In a few lines:
(§1)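 Antagonist-mode qHTS using GeneBLAzer PPAR-delta-UAS-bla HEK293T cells; compound exposure 18 hrs at 37 C over a titration. Ratiometric CCF4 fluorescence at 460/530 nm; concentration-response points fitted to the Hill equation.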

For test [4], the target named is Peroxisome proliferator-activated receptor delta (Homo sapiens) (UniProt Q03181). The description is as above. In a few lines:
as §1

In test [5] the target is Vitamin D3 receptor (Homo sapiens) (UniProt P11473). Put plainly: qHTS assay for small molecule antagonists of vitamin D receptor signaling (AID 588541).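 Also: receptor activated by calcitriol during compound treatment; series mostly up to about 77 µM; % is scaled to controls: 0 for no effect and ±100 for the full control effect.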 In a few lines:
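Antagonist-mode beta-lactamase reporter assay: HEK293T VDR-UAS-bla cells were exposed to titrated compound alongside 1-alpha,25-dihydroxyvitamin D3 at 3 nM final for 16 h. Values were normalized to the 50 nM agonist control and DMSO basal, with IC50 and efficacy from Hill equation fits.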

Test [6] deals with Thyroid hormone receptor beta (Homo sapiens) (UniProt P10828). Kind of test: qHTS assay for small molecule agonists of thyroid hormone receptor beta signaling (AID 588545). The method in brief: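 Agonist activity was read as beta-lactamase CCF4 fluorescence (405 ex, 460/530 em), scaled between DMSO (0%) and 10 nM T3 (100%), then Hill-fitted for EC50 and efficacy. HEK 293 TR-UAS-bla cells in 2% charcoal/dextran FBS medium were exposed 18 h at 37 C.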
Thyroid hormone receptor beta (Homo sapiens), sequence (P10828 whole entry, looked up): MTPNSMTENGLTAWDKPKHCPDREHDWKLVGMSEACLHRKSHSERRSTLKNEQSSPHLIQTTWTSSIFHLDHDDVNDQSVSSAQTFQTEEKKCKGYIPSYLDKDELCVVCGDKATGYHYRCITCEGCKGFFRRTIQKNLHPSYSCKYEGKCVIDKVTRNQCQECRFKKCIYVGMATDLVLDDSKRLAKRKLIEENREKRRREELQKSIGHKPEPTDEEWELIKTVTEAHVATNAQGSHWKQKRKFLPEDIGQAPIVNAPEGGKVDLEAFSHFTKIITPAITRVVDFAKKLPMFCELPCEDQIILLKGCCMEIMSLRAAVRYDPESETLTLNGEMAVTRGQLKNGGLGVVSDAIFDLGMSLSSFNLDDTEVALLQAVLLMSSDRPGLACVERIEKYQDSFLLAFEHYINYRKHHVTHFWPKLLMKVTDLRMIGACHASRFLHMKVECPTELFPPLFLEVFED

Test [7] is described as follows: qHTS assay for small molecule antagonists of retinoid X receptor alpha signaling (AID 588546; active = well fitted inhibition curve with a large enough effect in the signal ratio, with a control signal flat, not every such curve was filed as active; the % refers to the signal ratio;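 also: cells stimulated with 9-cis-retinoic acid as agonist; % is scaled to controls: 0 for no effect and ±100 for the full control effect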). The conditions noted are these: HEK293T RXRa-UAS-bla, beta-lactamase ratio, antagonist mode; measured here: W530 green channel, cytotoxicity proxy. In a few lines: (§2)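 Beta-lactamase reporter inhibition, read as CCF4 fluorescence ratio (ex 405, em 460/530 nm) after 2 h at RT. HEK293T UAS-bla cells, 2500/well, were stimulated with 9-cis-RA at 500 or 100 nM final alongside test compound for 18 h at 37 C.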

For test [8], the target named is Retinoic acid receptor RXR-alpha (Homo sapiens) (UniProt P19793). Described as above. The conditions noted are these: HEK293T RXRa-UAS-bla, beta-lactamase ratio, antagonist mode. The method in brief:
as §2

Test [9] concerns the target Thyroid hormone receptor beta (Homo sapiens) (UniProt P10828). Kind of test: qHTS assay for small molecule antagonists of thyroid hormone receptor beta signaling (AID 588547; active = well fitted inhibition curve with a large enough effect in the signal ratio, with a control signal flat, not every such curve was filed as active; the % refers to the signal ratio;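 also: cells stimulated with 0.4 nM T3 agonist during compound exposure; series mostly up to about 77 µM; % is scaled to controls: 0 for no effect and ±100 for the full control effect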). The conditions noted are these: TR-UAS-bla HEK293, beta-lactamase ratio, antagonist mode, 18 h. The method in brief:
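Inhibition of T3-driven (0.4nM final) beta-lactamase reporter activity was measured over 0.59 nM to 92 uM compound after 18 h at 37 C. The cells were GripTite HEK293 TR-UAS-bla in charcoal/dextran-stripped serum, with CCF4 ratio read-out and IC50 from Hill fits.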

Test [10] is described as follows: qHTS assay for small molecule activators of the p53 signaling pathway (AID 651743; active = well fitted activation curve with a large enough effect in the signal ratio, not every such curve was filed as active; the % refers to the signal ratio; also: series mostly up to about 92 µM; % of control where 0% means no effect). The conditions noted are these: HCT-116 p53RE-bla, beta-lactamase FRET ratio, 16 h; activation: stronger effect = higher value. The method in brief: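 A beta-lactamase reporter under p53 response element control, stably carried by HCT-116 cells, reported pathway activation. Test compounds were applied for 16 hours at 37 C, and fluorescence was measured 2 hours after adding the B/G FRET substrate.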

Test [11] is described as follows: qHTS assay for environmental chemicals that activate the Aryl hydrocarbon Receptor (AhR) signaling pathway (AID 651777; active = well fitted curve in the direction sought with a large enough effect; an effect the other way counts as inactive or inconclusive; also: % of control where 0% means no effect; nearly all actives have a fitted effect of over 15% in size). Particulars: 1A2-DRE human hepatoma cells, luciferase, 24 h; activation: stronger effect = higher value. In a few lines: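 Measured luciferase activity, read 30 min after One-Glo addition at room temperature, from human hepatoma cells bearing a dioxin response element–CYP1A2 promoter reporter and exposed to compound for 24 hr at 37 C.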

Test [12] has as its target Peroxisome proliferator-activated receptor alpha (Homo sapiens) (UniProt Q07869). Put plainly: qHTS assay for small molecule agonists of the peroxisome proliferator-activated receptor alpha (PPARalpha) signaling pathway (AID 651778; active = well fitted curve in the direction sought with a large enough effect; an effect the other way counts as inactive or inconclusive; also: % of control where 0% means no effect). The conditions noted are these: PathHunter PPARalpha complementation, chemiluminescence, 6 h; max response: stronger effect = higher value. In a few lines:
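Chemiluminescence from complemented enzyme reported PPARalpha activation in cells after 6 hr of compound treatment at 37 C. The detection reagent was incubated for 60 min at room temperature, and compounds were scored as agonists.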

A short description of test [13]: qHTS assay for small molecule agonists of the antioxidant response element (ARE) signaling pathway measured by Nrf2-dependant transcriptional activity (AID 720636; active = well fitted curve in the direction sought with a large enough effect in the repeat runs; an effect the other way counts as inactive or inconclusive;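 also: HepG2 cells with an ARE-driven luciferase reporter; % of control where 0% means no effect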). The method in brief:
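In HepG2 cells engineered with an Nrf2-responsive luciferase gene, ARE induction was quantified as luminescence after 16 hr compound treatment at 37 C.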

A short description of test [14]: qHTS assay for small molecule agonists of the antioxidant response element (ARE) signaling pathway measured by Nrf2-dependant transcriptional activity - cell viability counter screen (AID 720653; active = well fitted curve in the direction sought with a large enough effect in the repeat runs; an effect the other way counts as inactive or inconclusive; also: % is scaled to controls: 0 for no effect and ±100 for the full control effect). The conditions noted are these: ARE-bla HepG2 viability, CellTiter-Glo ATP luminescence, 16 h; max response: stronger effect = lower value. In a few lines:
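Cytotoxicity counter screen: intracellular ATP quantified by CellTiter-Glo luminescence in the same ARE-bla HepG2 plates, after 16 h compound exposure and a 2 h beta-lactamase substrate step.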

Test [15] is described as follows: qHTS assay for cell viability of HEK293 cells (AID 743288; active = well fitted curve in the direction sought with a large enough effect; an effect the other way counts as inactive or inconclusive; also: % is scaled to controls: 0 for no effect and ±100 for the full control effect; nearly all actives have a fitted effect of over 50% in size). Particulars: ATP luminescence (CellTiter-Glo), 18 h; max response: stronger effect = lower value. In a few lines:
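Steps: plate 2,000 parental HEK293 cells per well; incubate ≥5 h, 37 C; add compounds in DMSO; incubate 18 h, 37 C; add CellTiter-Glo; wait 30 min at room temperature; read luminescence.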

Test [16] in a line: qHTS assay for cell viability of the p53RE-bla HCT-116 cell line (AID 743292; active = well fitted curve in the direction sought with a large enough effect; an effect the other way counts as inactive or inconclusive; also: % is scaled to controls: 0 for no effect and ±100 for the full control effect; nearly all actives have a fitted effect of over 55% in size). In a few lines:
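Intracellular ATP of p53RE-bla HCT-116 cells measured by luciferase luminescence following 16 h compound incubation at 37 C; DMSO-only wells served as vehicle controls.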

The target of test [17] is Glucocorticoid receptor (Homo sapiens) (UniProt P04150). Put plainly: qHTS assay for small molecule antagonists of glucocorticoid receptor signaling (AID 588533; active = well fitted inhibition curve with a large enough effect in the signal ratio, with a control signal flat, not every such curve was filed as active; the % refers to the signal ratio). The method in brief:
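Antagonist-mode qHTS: compound titrations added to GRE-bla HeLa cells, then dexamethasone 2 nM final; 18 h, 37 C. CCF4 FRET fluorescence normalized to dexamethasone and DMSO; IC50 from Hill fit.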

Test [18] has as its target Retinoic acid receptor RXR-alpha (Homo sapiens) (UniProt P19793). Kind of test: qHTS assay for small molecule agonists of retinoid X receptor alpha signaling (AID 588544).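 Also: 0% = DMSO basal wells and 100% = reference agonist.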
The nature of test [19]: qHTS assay for small molecule activators of the nuclear factor-kappa B (NF-kB) signaling pathway (AID 651749; active = well fitted activation curve with a large enough effect in the signal ratio; the % refers to the signal ratio; also: series mostly up to about 77 µM; % of control where 0% means no effect). Particulars: NF-kB-bla ME-180 cells, beta-lactamase FRET ratio, 16 h; activation: stronger effect = higher value. In a few lines:
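FRET-based beta-lactamase detection in ME-180 cells reports NF-kB response-element-driven transcription following overnight (16 hr) compound treatment.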

Test [20] has as its target Nuclear receptor subfamily 1 group I member 2 (Rattus norvegicus) (UniProt Q9R1A7). Kind of test: qHTS assay for small molecule activators of the rat pregnane X receptor (rPXR) signaling pathway (AID 651751; call rule not given here; also: 0% is about no effect). The conditions noted are these: rPXR reporter cells, luciferase (One-Glo), 24 h.

Vitamin D3 receptor (Homo sapiens), sequence (P11473 whole entry, looked up): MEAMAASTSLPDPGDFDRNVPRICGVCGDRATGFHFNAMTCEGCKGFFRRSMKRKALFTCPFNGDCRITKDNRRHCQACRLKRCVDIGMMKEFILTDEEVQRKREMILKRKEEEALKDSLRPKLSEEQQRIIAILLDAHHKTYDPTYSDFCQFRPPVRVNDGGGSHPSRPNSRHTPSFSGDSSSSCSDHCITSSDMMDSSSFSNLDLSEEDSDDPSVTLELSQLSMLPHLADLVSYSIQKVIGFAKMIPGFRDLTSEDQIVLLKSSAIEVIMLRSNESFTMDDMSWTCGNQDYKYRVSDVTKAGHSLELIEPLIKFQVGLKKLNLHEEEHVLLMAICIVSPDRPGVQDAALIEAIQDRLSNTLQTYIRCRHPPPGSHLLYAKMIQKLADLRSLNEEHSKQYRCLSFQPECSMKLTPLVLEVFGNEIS
Retinoic acid receptor RXR-alpha (Homo sapiens), sequence (P19793 whole entry, looked up): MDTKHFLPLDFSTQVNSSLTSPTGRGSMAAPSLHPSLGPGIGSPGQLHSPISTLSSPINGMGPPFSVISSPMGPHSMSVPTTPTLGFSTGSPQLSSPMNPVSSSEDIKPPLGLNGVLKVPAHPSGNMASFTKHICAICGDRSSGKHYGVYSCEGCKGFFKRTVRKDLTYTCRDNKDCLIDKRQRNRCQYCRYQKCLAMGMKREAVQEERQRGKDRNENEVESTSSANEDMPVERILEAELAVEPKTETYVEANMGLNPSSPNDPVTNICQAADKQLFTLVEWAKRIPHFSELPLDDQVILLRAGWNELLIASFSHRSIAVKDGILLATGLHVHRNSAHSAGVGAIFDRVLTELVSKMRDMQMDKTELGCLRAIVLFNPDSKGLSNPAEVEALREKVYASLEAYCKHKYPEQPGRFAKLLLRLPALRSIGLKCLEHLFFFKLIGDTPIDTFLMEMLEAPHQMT
Peroxisome proliferator-activated receptor alpha (Homo sapiens), sequence (Q07869 whole entry, looked up): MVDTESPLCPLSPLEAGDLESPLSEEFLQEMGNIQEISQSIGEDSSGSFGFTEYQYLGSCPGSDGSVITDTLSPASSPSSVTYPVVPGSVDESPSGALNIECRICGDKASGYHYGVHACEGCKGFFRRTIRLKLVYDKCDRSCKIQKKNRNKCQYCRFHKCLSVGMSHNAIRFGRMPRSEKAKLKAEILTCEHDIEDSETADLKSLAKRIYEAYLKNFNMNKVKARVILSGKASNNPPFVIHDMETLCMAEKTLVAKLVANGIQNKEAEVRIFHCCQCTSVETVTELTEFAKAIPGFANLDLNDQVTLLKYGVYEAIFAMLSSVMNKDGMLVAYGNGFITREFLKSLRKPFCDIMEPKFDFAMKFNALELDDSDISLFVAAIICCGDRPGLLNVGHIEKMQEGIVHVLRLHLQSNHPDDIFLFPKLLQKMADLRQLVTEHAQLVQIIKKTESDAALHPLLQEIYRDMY
Peroxisome proliferator-activated receptor delta (Homo sapiens), sequence (Q03181 whole entry, looked up): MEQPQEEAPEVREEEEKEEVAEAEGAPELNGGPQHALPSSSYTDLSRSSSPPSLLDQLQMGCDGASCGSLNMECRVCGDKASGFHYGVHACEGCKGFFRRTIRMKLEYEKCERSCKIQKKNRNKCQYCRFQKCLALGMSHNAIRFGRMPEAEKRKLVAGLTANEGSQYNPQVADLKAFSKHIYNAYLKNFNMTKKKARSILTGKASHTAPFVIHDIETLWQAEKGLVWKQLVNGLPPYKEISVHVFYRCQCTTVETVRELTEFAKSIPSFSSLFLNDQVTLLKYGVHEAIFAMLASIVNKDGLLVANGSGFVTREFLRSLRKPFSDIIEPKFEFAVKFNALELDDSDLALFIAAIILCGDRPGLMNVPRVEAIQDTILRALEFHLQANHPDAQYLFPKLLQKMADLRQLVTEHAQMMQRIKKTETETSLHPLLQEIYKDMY
Nuclear receptor subfamily 1 group I member 2 (Rattus norvegicus), sequence (Q9R1A7 whole entry, looked up): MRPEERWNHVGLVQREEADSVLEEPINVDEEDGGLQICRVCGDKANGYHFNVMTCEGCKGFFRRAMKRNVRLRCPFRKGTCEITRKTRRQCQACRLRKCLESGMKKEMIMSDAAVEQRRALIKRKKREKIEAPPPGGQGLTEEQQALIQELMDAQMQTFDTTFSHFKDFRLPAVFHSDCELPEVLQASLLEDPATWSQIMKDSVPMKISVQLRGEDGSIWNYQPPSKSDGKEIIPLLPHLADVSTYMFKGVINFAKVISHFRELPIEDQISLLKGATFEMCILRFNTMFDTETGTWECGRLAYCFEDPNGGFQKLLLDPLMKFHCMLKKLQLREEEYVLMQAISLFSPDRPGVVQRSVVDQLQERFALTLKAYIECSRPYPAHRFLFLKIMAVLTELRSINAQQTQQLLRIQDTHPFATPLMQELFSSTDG
Glucocorticoid receptor (Homo sapiens), sequence (P04150 whole entry, looked up): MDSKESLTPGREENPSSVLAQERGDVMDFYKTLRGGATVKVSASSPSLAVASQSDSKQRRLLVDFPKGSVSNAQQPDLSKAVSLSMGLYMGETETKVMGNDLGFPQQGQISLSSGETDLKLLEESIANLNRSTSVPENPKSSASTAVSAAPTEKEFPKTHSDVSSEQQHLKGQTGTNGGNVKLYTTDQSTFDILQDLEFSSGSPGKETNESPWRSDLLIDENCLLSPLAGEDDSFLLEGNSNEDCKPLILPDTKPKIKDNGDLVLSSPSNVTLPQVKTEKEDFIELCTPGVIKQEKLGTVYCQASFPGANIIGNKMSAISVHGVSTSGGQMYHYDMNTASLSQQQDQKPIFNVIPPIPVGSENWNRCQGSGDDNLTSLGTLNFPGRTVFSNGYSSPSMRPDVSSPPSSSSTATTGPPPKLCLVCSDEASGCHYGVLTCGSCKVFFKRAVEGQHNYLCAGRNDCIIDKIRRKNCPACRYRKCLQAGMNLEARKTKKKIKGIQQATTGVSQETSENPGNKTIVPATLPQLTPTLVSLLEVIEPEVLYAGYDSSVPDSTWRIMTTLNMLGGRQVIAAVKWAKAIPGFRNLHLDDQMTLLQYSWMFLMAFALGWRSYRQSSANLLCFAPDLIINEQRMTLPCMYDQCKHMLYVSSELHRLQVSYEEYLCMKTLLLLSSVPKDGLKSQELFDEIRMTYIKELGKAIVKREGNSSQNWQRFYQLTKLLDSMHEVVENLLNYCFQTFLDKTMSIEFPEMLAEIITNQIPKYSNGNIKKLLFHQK
Estrogen receptor (Homo sapiens), sequence (P03372 whole entry, looked up): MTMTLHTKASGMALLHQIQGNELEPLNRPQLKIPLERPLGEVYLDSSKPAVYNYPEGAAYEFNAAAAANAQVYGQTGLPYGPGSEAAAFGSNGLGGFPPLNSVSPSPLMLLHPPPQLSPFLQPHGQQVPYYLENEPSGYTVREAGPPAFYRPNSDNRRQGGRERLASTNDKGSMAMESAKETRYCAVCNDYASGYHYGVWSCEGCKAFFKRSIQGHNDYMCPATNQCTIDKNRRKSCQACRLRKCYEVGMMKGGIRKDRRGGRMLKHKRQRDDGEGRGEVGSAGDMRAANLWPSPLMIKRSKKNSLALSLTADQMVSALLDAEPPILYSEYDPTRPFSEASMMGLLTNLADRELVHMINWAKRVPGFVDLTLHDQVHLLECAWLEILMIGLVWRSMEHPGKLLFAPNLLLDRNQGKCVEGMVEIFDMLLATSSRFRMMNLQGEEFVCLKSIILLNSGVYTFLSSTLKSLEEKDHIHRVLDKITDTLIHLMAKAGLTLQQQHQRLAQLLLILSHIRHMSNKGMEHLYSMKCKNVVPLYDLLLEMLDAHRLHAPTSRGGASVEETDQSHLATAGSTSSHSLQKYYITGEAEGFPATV

For the molecule `CSC(=O)c1c(C(F)F)nc(C(F)(F)F)c(C(=O)SC)c1CC(C)C`, the Potency result in test [1], in [4], in test [5], in [6], in test [13] and in [16] was “inactive” throughout. Further, the molecule was called inactive in test [2]. Also, the max response in test [3] is 97.5%; in test [7] it was -14.1%; in [8], -15.4% (inactive); in test [12], 6.5% (inactive); in test [14], -2.65% (inactive); in test [15], -16.9% (inactive). The activity change % (negative = inhibition) in [9] was -31.5% (inactive). Further, the figures for the activation in test [10] and in test [11] were -0.469% (inactive) and 1.06% (inactive), respectively.

`O=S(=O)(O)C(F)(F)C(F)(F)C(F)(F)C(F)(F)C(F)(F)C(F)(F)F`: the Potency entry in [17], in [4], in [5], in [18], in test [6] and in test [13] was “inactive” throughout. Further, the Potency result in [16] is “inactive”. For the same molecule, the molecule was classed as inactive in test [2]. In addition, the max response is -35.3% and 95.7% in [3]; 0.0729% in [7]; -0.502% (inactive) in test [8]; 12% (inactive) and 14.9% (inactive) in test [12]; 4.85% (inactive) and -13.8% (inactive) in [14]; -20.2% (inactive) and -14.6% (inactive) in [15]. The max response in test [20] is -2.73% (inactive) and -3.57% (inactive). The activity change % (negative = inhibition) in test [9] was 23.1% (inactive). Also, the activation in [10] was -1.95% (inactive) and 1.08% (inactive); in [19] it was 0.018% (inactive) and -0.659% (inactive); in [11] it was 2.71% (inactive) and 0.937% (inactive).

In the case of `CNC(=S)S`, the Potency entry in test [17], in test [4], in test [5], in test [18], in [13] and in test [16] was “inactive” in each case. For the same molecule, the molecule was called inactive in test [2]. The max response in test [3] was -6.57%; in [7], -10.7%; in [8], -13.7% (inactive); in [12], -2.07% (inactive); in [14] it was -4.46% (inactive); in test [15], -18% (inactive). In addition, in test [20], the max response was 0.745% (inactive). In addition, the activation in test [10] was -4.42% (inactive); in test [19], -2.14% (inactive).

Regarding `CNC(=O)Oc1cc(C)c(SC)c(C)c1`, the Potency in test [1] was 25.1 µM (active). The Potency entry in test [17], in [4], in test [5], in test [6], in test [13] and in test [16] was “inactive” each time. Besides, in test [2], the outcome was inactive. Besides, the figures for the max response in test [3], in test [12] and in [14] were 12.6%, 0.9% (inactive) and -13.2% (inactive), respectively. In test [9], the activity change % (negative = inhibition) was -16.8% (inactive). For the same molecule, the activation was -3.45% (inactive) in [10], -0.568% (inactive) in test [19] and 0.0661% (inactive) in test [11].

Consider `CCC/C(=N\OCC)C1=C(O)CC(CC(C)SCC)CC1=O` (configuration not stated), for which the Potency entry in test [17], in test [4], in test [5], in test [18], in [6] and in test [16] was “inactive” each time. In addition, the molecule was classed as inactive in test [2]. The max response in [3] was -49.6%; in [7] it was -1.11%; in test [8], -23% (inactive); in test [12], 0.062% (inactive); in [14] it was -2.32% (inactive); in test [15], -13.8% (inactive). Further, in test [20], the max response was 0.0341% (inactive). Moreover, the activation was -6.84% (inactive) in test [10], 0.879% (inactive) in test [19] and 1.24% (inactive) in test [11].

Take `CC1=C(C(=O)Nc2ccccc2)SCCO1`: the Potency entry in [1], in test [17], in [5], in test [18], in test [6] and in test [16] was “inactive” throughout. In addition, in [2], the call was inactive. In addition, the max response in test [7] was -5.88%; in test [8] it was -6.74% (inactive); in [12] it was -3.16% (inactive); in [14] it was -4.21% (inactive); in test [15] it was -15.4% (inactive). The activity change % (negative = inhibition) in test [9] was 3.71% (inactive). Moreover, the activation in test [10] was 1.21% (inactive).
